Data from PubChem BioAssay AID1259420 (Broad Institute, 2018).
Values joined by “and” are separate entries in the source; they are usually repeats but may differ in a detail not shown here. Identical values can stand only once. Out of some 1,000 compounds screened, about 250 (25%) were called active. About 31% were inconclusive and are not listed. Not all results are given here. Measured potencies and affinities stand elsewhere. A number with no mark means an inactive call. The rule behind the calls is not given here.

Assay: T. gondii intracellular growth, IFN-gamma absent, dose response, cell-based (AID 1259420);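 note: host cells were HeLa; final incubation lasted 72 hours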
Settings: Toxoplasma gondii growth in host cells, no IFN-gamma; at 19.5 µM unless noted

Structure (SMILES)	max activity
Cn1nc2c(c1C(=O)Nc1ccc(N3CCCCC3)c(F)c1)CCCC2	25.8% [at 10 µM]
Cc1ccccc1-c1ccc([C@H]2[C@@H](CO)N3C(=O)CN(C(=O)c4ccncc4)C[C@@H]23)cc1	-13.9% [at 0.16 µM]
CN(C)C1CCN(Cc2cccc(C#N)c2)C(C(=O)O)C1 (stereo not given)	8.23%
Cc1nnsc1CN(C)Cc1[nH]c2ccc(F)cc2c1C	12.6% [at 0.16 µM]
CC(C)NC(=O)N1CC(=O)N2[C@H](CO)[C@H](c3ccc(/C=C/c4ccccc4)cc3)[C@@H]2C1	20.9%
COc1ccc(-c2nc(NCCN3CCN(C)CC3)c3ccccc3n2)cc1	12.8%
COc1ccc(-c2nc(NCCN3CCC(C)CC3)c3ccccc3n2)cc1	5.6% [at 10 µM]
COc1ccc(-c2nc(NCCCN3CCCC3)c3ccccc3n2)cc1	7.2%
COc1ccc(-c2nc(NCCN3CCOCC3)c3ccccc3n2)cc1	8.12%
COc1ccc(-c2ccc([C@H]3[C@H]4CN(Cc5ccccc5)CC(=O)N4[C@H]3CO)cc2)cc1	43.4%
CC(c1cc2ccccc2s1)N(O)C(N)=O (stereo not given)	-4.76% [at 5 µM]
CN1[C@H](CO)[C@@H]2c3ccccc3N(C(=O)C3CCCCC3)C[C@@H]21	-10.7% [at 0.3 µM]
C/C=C/c1ccc([C@@H]2[C@@H](CO)N3CCCCN(CCC(F)(F)F)C[C@@H]23)cc1	39.6%
O=S(=O)(c1cccs1)N1CCCCN2[C@@H](CO)[C@@H](c3ccc(/C=C/c4ccccc4)cc3)[C@@H]2C1	38.2%
C/C=C/c1ccc([C@H]2[C@@H](CO)N3CCCCN(S(=O)(=O)c4ccc(OC)cc4)C[C@H]23)cc1	19.6%
O=S(=O)(c1ccccc1)N1CCCCN2[C@@H](CO)[C@H](c3ccc(C#CC4CCCC4)cc3)[C@@H]2C1	49.6%
CCC[C@@]1(CCc2ccccc2)CC(=O)C([C@H](CC)c2cccc(NS(=O)(=O)c3ccc(C(F)(F)F)cn3)c2)C(=O)O1 (stereo not given in full)	6.55% [at 10 µM]
Cc1ccc(-c2ccc([C@H]3[C@@H](CO)N4C(=O)CN(C(=O)NC(C)C)C[C@@H]34)cc2)cc1	-19.8% [at 5 µM]
COCCC(=O)c1cc2c(s1)CCN2Cc1cccnc1	-10.9% [at 0.6 µM]
CN1CCC(=C2c3ccccc3C=Cc3ccccc32)CC1	23.8%
N#C[C@H]1[C@@H](c2ccc(-c3cccnc3)cc2)[C@@H](CO)N1C(=O)Nc1ccc(F)cc1	7.86%
COc1ccc(-c2ccc([C@H]3[C@H](C#N)N(C(=O)NC(C)C)[C@H]3CO)cc2)cc1	23.7%
CCCNC(=O)N1C[C@@H]2N[C@H](C1)C2c1ccc(-c2ccccc2C)cc1 (stereo not given in full)	14.1% and 25.2%

Structure (SMILES)	max activity
N#C[C@H]1[C@H](c2ccc(C#Cc3ccccc3F)cc2)[C@@H](CO)N1C(=O)c1cccnc1	-12.3% [at 10 µM]
N#C[C@@H]1[C@H](c2ccc(C#Cc3cccc(F)c3)cc2)[C@H](CO)N1C(=O)C1CCOCC1	23.4%
N#C[C@H]1[C@@H](c2ccc(C3=CCCCC3)cc2)[C@@H](CO)N1C(=O)Nc1ccccc1F	15.8% [at 10 µM]
N#C[C@H]1[C@H](c2ccc(C#Cc3cccc(F)c3)cc2)[C@@H](CO)N1C(=O)C1CCOCC1	10.6%
COc1cccc(C#Cc2ccc([C@H]3[C@@H](C#N)N(C(=O)c4ccccn4)[C@@H]3CO)cc2)c1	21.5%
CC(C)C#Cc1ccc([C@@H]2[C@H]3CN(S(=O)(=O)c4ccccc4)CC(=O)N3[C@H]2CO)cc1	15.9%
CN1C[C@H]2CN(Cc3ccc4c(c3)OCO4)CCC[C@@]2(C(=O)O)C1	-10.3% [at 5 µM]
CS(=O)(=O)N1CC(=O)N2[C@H](CO)[C@@H](c3ccc(C#CCC4CCCC4)cc3)[C@@H]2C1	58.7%
CC(C)C#Cc1ccc([C@H]2[C@H](CO)N3C(=O)CN(C(=O)NC4CCCC4)C[C@@H]23)cc1	-11.2%
COc1ccccc1-c1ccc([C@H]2[C@H](CO)N[C@@H]2C#N)cc1	29.5%
N#Cc1cccc(-c2ccc([C@@H]3[C@H]4CN(Cc5ccccc5F)CCCCN4[C@H]3CO)cc2)c1	-16.7% [at 0.6 µM]
N#Cc1cccc(-c2ccc([C@H]3[C@H]4CN(Cc5ccccc5F)CCCCN4[C@H]3CO)cc2)c1	25.1%
COc1ccccc1C#Cc1ccc([C@@H]2[C@@H](CO)N3CCCCN(C(=O)C4CCC4)C[C@H]23)cc1	18.4% [at 10 µM]
COc1ccccc1C#Cc1ccc([C@H]2[C@@H](CO)N3CCCCN(C(=O)C4CCC4)C[C@@H]23)cc1	-3.84% [at 0.16 µM]
O=C(C1CCC1)N1C[C@@H]2N[C@H](C1)C2c1ccc(/C=C/c2ccccc2)cc1 (stereo not given in full)	-22.2% [at 0.3 µM]
NCCNC(=O)c1nc(-c2ccc(Br)o2)no1	7.54% [at 0.08 µM]
O=C(Cc1cccnc1)N1CC(=O)N2[C@@H](CO)[C@H](c3ccc(C4=CCCCC4)cc3)[C@@H]2C1	18.9% [at 0.16 µM]
Cc1nc2c(cnn2-c2ccccc2)c(=O)n1-c1cccc2ccccc12	-11.1% [at 10 µM]
CCS(=O)(=O)N1CCc2nc(-c3cccc(F)c3)nc(NC3CC3)c2C1	-10.7% [at 2.6 µM]
COCC1(C(=O)N2CCc3c(nc(-c4ccccc4)[nH]c3=O)C2)CCC1	24.5%
CC(C)CNC(=O)[C@H]1C[C@H]2CN(Cc3cccc(Cl)c3)C[C@H]1O2	13.8% [at 0.3 µM]
Cc1ccc(CN2C[C@@H]3C[C@H](C(=O)Nc4ccccc4)[C@@H](C2)O3)cc1	4.12% [at 0.6 µM]
